Test results published in PubChem BioAssay AID1259422 (The Scripps Research Institute Molecular Screening Center, 2018).
Among all 640,000 compounds or so, about 9,300 (1.5%) were called active. The list comes from a sample in which actives are over-represented; it also holds similar structures and randomly drawn compounds. A number with no mark means an inactive call. No stated cut-off is given here; in the data, active means inhibition above about 32%; inactive means the rest.

Assay: TEAD-YAP interaction inhibition, primary screen, TEAD-YAP interaction inhibitor project, luminescence, HEK-TIYL cells (AID 1259422);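 further: 0% = median of test compound wells and 100% = reference inhibitor wells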
Settings: TEAD-Gal4/YAP UAS-luciferase luminescence, at 9.12 µM, stronger effect = higher value
In the case of `CCOC(=CNc1ccc2nsnc2c1)OCC`, the inhibition is reported as -2.05%.
With `Cc1ccc(-c2c(Nc3cccc(F)c3)c(=O)c2=O)cc1C` the inhibition was 53.5% (active).
`CCC(CC)NS(=O)(=O)c1ccccc1[N+](=O)[O-]` showed an inhibition of 12.2%.
Compound `O=C(CNC(=O)c1ccc(Br)o1)OCC(=O)c1ccc(Br)cc1` has an inhibition of 4.37%.
For `Cc1c(Cl)cccc1NC(=O)c1cnn2c(C(F)(F)F)cc(-c3ccco3)nc12`, the inhibition was 0.28%.
In the case of `Cc1ccc2[nH]c3c(c2c1)CCCC3NCc1ccccc1` (stereo unspecified), the inhibition is reported as 53.6% (active).
Work on `CC12CC3(C)CC(O)(C1)CC(C(=O)c1ccccc1)(C2)C3` yielded an inhibition of -1.77%.
In the case of `COc1ccc(CNCc2c(C(=O)O)[nH]c3ccccc23)cc1`, the inhibition is reported as -5.51%.
Work on `Cc1nc(NC(=O)c2cc(Br)ccc2Cl)sc1C` yielded an inhibition of -57.6%.
Work on `O=C(NCCc1ccc(O)cc1)c1csc(Nc2ccc3ncccc3c2)n1` yielded an inhibition of -1.97%.
Work on `CC1CC(=O)Nc2ccccc2N1C(=O)Cc1ccc(Cl)cc1` (stereo unspecified) yielded an inhibition of -16.4%.
With `COc1ccc(CCNC(=O)CSc2cn(C)c3ccccc23)cc1OC` the inhibition was -1.21%.
For `COc1ccc(CCn2c(SCC(=O)N3CCN(c4ccccc4OC)CC3)nc3ccccc3c2=O)cc1OC`, the inhibition was 36.9% (active).
`Cc1ccc(C2=CC(c3ccccc3F)n3nnnc3N2)cc1` (stereo unspecified) gave an inhibition of -31.7%.
For `CCc1ccc(OCC(=O)Nc2nc(C)c(C)s2)c(Br)c1`, the inhibition was 77.7% (active).
Work on `O=C(NCc1cccc(C(F)(F)F)c1)c1csc(Nc2nccc3ccccc23)n1` yielded an inhibition of -0.98%.
With `Cc1ccc(C(c2cc(Cl)c3cccnc3c2O)N2CCN(c3ccccn3)CC2)cc1` (stereo unspecified) the inhibition was 38% (active).
With `c1ccc(OCCNc2cc(-c3ccccc3)ncn2)cc1` the inhibition was -25.8%.
`O=C(O)/C(=C\c1ccccc1)NC(=O)c1ccc(Br)cc1` gave an inhibition of -2.04%.
For `CSC1=C(C#N)C(c2ccccc2[N+](=O)[O-])C2=C(CC(C)(C)CC2=O)N1` (stereo unspecified), the inhibition was 15.7%.
With `COc1ccc(C2(C)SC(NC(C)=O)=NN2C(C)=O)cc1` (stereo unspecified) the inhibition was 17.7%.
With `CCCOC(=O)C1=C(C)N(C)C(=O)NC1c1cc(Br)c(O)c(OC)c1` (stereo unspecified) the inhibition was 3.09%.
For `CCOC(=O)N1CCC(N2C(=O)c3ccc(C(=O)NCC(OC)OC)cc3C2=O)CC1`, the inhibition was 10.6%.
Work on `CCCCC(=O)NC1(C(F)(F)F)C(=O)N(C2CCCCC2)C(C)=C1C(=O)OCC` (stereo unspecified) yielded an inhibition of 18.5%.
`Fc1cccc(Cn2nnc(-c3ccc4c(c3)OCO4)n2)c1` showed an inhibition of -36.6%.
In the case of `COc1cc2nc(CN3CCN(c4ccccc4OC)CC3)[nH]c(=O)c2cc1OC`, the inhibition is reported as 63.6% (active).
For `CCOC(=O)c1[nH]ncc1CN1CCCC(N(C)CCc2ccccc2)C1` (stereo unspecified), the inhibition was -7.42%.
`Cc1ccc(S(=O)(=O)N2CCCC2C(=O)NCCO)cc1` (stereo unspecified) showed an inhibition of -1.16%.
For `CN(CCC(=O)Nc1cccc(F)c1)Cc1ccccc1`, the inhibition was 2.01%.
In the case of `O=C(CCc1nnc(-c2ccccc2)o1)NCCc1ccccc1Cl`, the inhibition is reported as -37.1%.
In the case of `CCN(CC)C(=O)C1CCCN(c2nc(NCCN(C(C)C)C(C)C)c3ncn(-c4ccsc4)c3n2)C1` (stereo unspecified), the inhibition is reported as 36.7% (active).
Compound `COc1cccc(/C=N/NC(=O)/C(=C/c2ccccc2)NC(=O)c2ccccc2)c1O` has an inhibition of 21.1%.
In the case of `COc1cccc(/C=N/N2CCN(Cc3ccc(C)cc3)CC2)c1`, the inhibition is reported as -0.53%.
For `Cc1ccc(CC(=O)O/N=C(\N)c2ccc(Br)cc2)cc1`, the inhibition was -13%.
Compound `Cc1cc2oc(=O)cc(C)c2cc1NC(=O)COc1ccccc1` has an inhibition of 18.6%.
In the case of `Oc1ccc(/C=N/Nc2ncc(F)c(N3CCOCC3)n2)c(O)c1`, the inhibition is reported as 58.7% (active).
For `Cc1ccc(NC(=O)Cc2cccc3ccccc23)c([N+](=O)[O-])c1`, the inhibition was -15.6%.
For `COc1ccc(OC)c(NC(=O)CN2CCC(n3c(C)nc4cc(F)ccc43)CC2)c1`, the inhibition was -30.9%.
`CC1=CN2C(=N)/C(=C/c3cc(C)n(-c4ccc(F)cc4)c3C)C(=O)N=C2S1` showed an inhibition of -6.11%.
Compound `Fc1ccccc1-c1nc(NCC2CCCO2)c2ccccc2n1` (stereo unspecified) has an inhibition of 25.9%.
Compound `Cc1cc(C)c(S(=O)(=O)N2CCOCC2)c(C)c1[N+](=O)[O-]` has an inhibition of -0.25%.
With `N#Cc1ccc(C(=O)Nc2ccc(Cc3ccncc3)cc2)c(F)c1` the inhibition was 55.3% (active).
Work on `CS(=O)(=O)c1ccc2nc(NC(=O)CSc3ccccc3)sc2c1` yielded an inhibition of 7.95%.
For `CC(=O)Oc1cc(C(=O)Nc2cccc(C#N)c2)cc(C(=O)Nc2cccc(C#N)c2)c1`, the inhibition was -1.56%.
In the case of `COc1ccc(NC(=S)Nc2ccc(OC)cc2)cc1`, the inhibition is reported as -17.9%.
In the case of `Nc1nc(N)c2ncn(C3OC(CO)C(O)C3O)c2n1` (stereo unspecified), the inhibition is reported as -3.32%.
In the case of `CC(C)n1c(Nc2cnccn2)nc2c(NCCc3ccc(O)cc3)ncnc21`, the inhibition is reported as 14.1%.
In the case of `Cc1c(/C=N/NC(N)=S)c2ccccc2n1C`, the inhibition is reported as -7.34%.
With `COC(=O)c1sc(NC(=O)C2(C)CC2(Cl)Cl)c(C#N)c1C` (stereo unspecified) the inhibition was 38.3% (active).
Compound `CCc1nnc2n1N(C(C)=O)C(c1ccc3c(c1)CCCC3)=C(C(C)=O)S2` has an inhibition of 10.8%.
In the case of `COc1ccc(-n2nc3cc(C)c(NC(=O)c4ccccc4I)cc3n2)cc1`, the inhibition is reported as -23.3%.
In the case of `O=C1N[C@H](Cc2ccc(O)cc2)C(=O)N2CCN(C(=O)Oc3ccc(Cl)cc3)C[C@H]12`, the inhibition is reported as -0.03%.
With `OC(COc1ccccc1CNCCN1CCCCC1)CN1CCc2ccccc2C1` (stereo unspecified) the inhibition was 2.84%.
For `COc1ccccc1N1CCN(C(=O)CSc2nc3ccsc3c(=O)n2CCc2ccccc2)CC1`, the inhibition was 43.9% (active).
`O=C(Cc1cccc2ccccc12)Nc1ccccc1-c1nc2ccccc2s1` gave an inhibition of 4.57%.
For `CC(C)(C)NC(=O)CCc1nc(-c2ccc(C(C)(C)C)cc2)no1`, the inhibition was 50.6% (active).
For `CC(C)C(=O)NCC1CCC2(CCN(Cc3ccc4ccccc4c3)CC2)O1` (stereo unspecified), the inhibition was 9.09%.
With `Cc1nc(C)c(-c2csc(Nc3ccc(Br)cc3)n2)s1` the inhibition was 52.5% (active).
`COc1ccccc1NC(=O)COC(=O)C(C)N1C(=O)C(=O)c2ccccc21` (stereo unspecified) showed an inhibition of 13.1%.
`Fc1ccc(C2C=C(c3cccs3)NC(=S)N2)cc1` (stereo unspecified) showed an inhibition of 13.5%.
Work on `COc1ccc(CCNc2nc3ccc(C)cc3n3cnnc23)cc1OC` yielded an inhibition of -9.92%.
`O=C(Oc1cccc(NC(=O)c2ccccc2Cl)c1)c1ccc(Cl)c(S(=O)(=O)N2CCCCC2)c1` gave an inhibition of -1.45%.
Work on `O=C(CN1C(=O)c2ccccc2C1=O)Nc1ccc(O)cc1` yielded an inhibition of -11.7%.
`CCOC(=O)C1=C(C)N=c2s/c(=C\c3ccc(N(C)C)c(Br)c3)c(=O)n2C1c1ccc(OC)c(OC)c1` (stereo unspecified) showed an inhibition of -28.6%.
For `COc1ccc(OC(C)C(=O)Nc2ccc3ccccc3c2)cc1` (stereo unspecified), the inhibition was 39.1% (active).
For `COc1cc(Br)cc(/C=N/NC(=O)c2cc(-c3ccccc3)n[nH]2)c1O`, the inhibition was 15.7%.
`S=c1[nH]c(-c2ccc(Cl)cc2)cn1-c1cccc(Cl)c1` gave an inhibition of -6.64%.
For `Cc1ccccc1-n1c(=S)sc2c(=O)n(-c3ccccc3)c(SCc3cccc([N+](=O)[O-])c3)nc21`, the inhibition was -6.72%.
Work on `CCN(CC)c1ccc2cc(-c3nnc(Nc4cc(Cl)ccc4OC)s3)c(=O)oc2c1` yielded an inhibition of 5.73%.
For `O=C(NCc1ccc(Cl)cc1)N1CCN(Cc2nc(-c3ccco3)cs2)CC1`, the inhibition was 41.8% (active).
With `CCOC(=O)CSc1ccc(C(=O)N2CCN(c3ccccc3OC)CC2)cc1[N+](=O)[O-]` the inhibition was 3.32%.
Work on `COc1ccc(-c2cc(NC3CC3)nc(N)n2)cn1` yielded an inhibition of -43.5%.
Compound `CCNc1nc(NCCCN2CCCC2=O)c2ncn(-c3ccccc3)c2n1` has an inhibition of 4.42%.
Work on `Cc1ccc(Nc2nc(-c3ccc(Br)cc3)cs2)cc1Cl` yielded an inhibition of -7.82%.
In the case of `Cc1ccc2oc(-c3ccc(C)c(NC(=O)c4ccc([N+](=O)[O-])o4)c3)nc2c1`, the inhibition is reported as -28.6%.
In the case of `Cc1cnc(Nc2ccc(N3CCOCC3)cc2)nc1NCc1cccc(C(F)(F)F)c1`, the inhibition is reported as 67.6% (active).
`Cc1ccc(-c2nc3ccccc3s2)cc1NC(=O)c1sc2ccccc2c1Cl` gave an inhibition of -13.1%.
`O=C1CCCN1CCCNc1nc(Nc2ccccc2)c2ncn(-c3ccsc3)c2n1` gave an inhibition of 8.67%.
Work on `C/C(CC(=O)NC1CCCCC1)=N\NC(=O)c1ccncc1` yielded an inhibition of 2.69%.
In the case of `COc1ccc(NC(=O)CS(=O)CC(=O)Nc2ccccc2-c2ccccc2)cc1` (stereo unspecified), the inhibition is reported as -6.02%.
Work on `COc1ccc(Cl)cc1NC(=O)CC1C(=O)NCCN1C(=S)Nc1ccccc1` (stereo unspecified) yielded an inhibition of 2.46%.
With `CCN1C(=O)N/C(=C/c2ccccc2OCc2ccc(C(=O)O)cc2)C1=O` the inhibition was -1.26%.
`O=C(CN1C(=O)[C@H]2CCCN2C(=O)c2ccccc21)NCc1ccccc1F` showed an inhibition of 2.44%.
With `Cc1ccc(OCc2nn3c(Cn4cnc5ccccc54)nnc3s2)cc1` the inhibition was 32.3% (active).
In the case of `Cc1noc(C)c1-c1nc(NC2CC2)c2ncn(-c3ccsc3)c2n1`, the inhibition is reported as 41.4% (active).
For `CCc1ccc(-c2nc3cc(NC(=O)c4ccc(Cl)cc4)ccc3o2)cc1`, the inhibition was 7.97%.
`C/C(=N\NC(=O)c1ccc(CSc2nc(C)cc(C)n2)cc1)c1ccccc1O` showed an inhibition of 10.2%.
In the case of `Cn1nccc1C(=O)N1CCC[C@@H]2CN(C(=O)Cc3ccc(F)cc3)CC[C@H]21`, the inhibition is reported as 6.31%.
`Cc1cccc(NC(c2cccc(F)c2)c2ccc3ccc(C)nc3c2O)n1` (stereo unspecified) gave an inhibition of 1.53%.
Compound `Cc1ccccc1CCNCc1ccc(C(=O)O)s1` has an inhibition of -4.88%.
Work on `Clc1ccc(-c2cc(NCCCn3ccnc3)ncn2)cc1` yielded an inhibition of -76.3%.
For `Fc1ccc(CNc2ccnc3c(-c4ccsc4)cnn23)cc1`, the inhibition was -14.1%.
In the case of `Nc1c(C(=O)c2ccc(Cl)cc2)sc2nc3c(cc12)CCCCCC3`, the inhibition is reported as -9.12%.
With `COc1ccccc1NC1=C/C(=N/S(=O)(=O)c2ccc(F)cc2)c2ccccc2C1=O` the inhibition was -21.4%.
With `COc1ccc(-c2c(C)nn3c(NCCO)c4c(nc23)CCCC4)cc1` the inhibition was 0.55%.
For `c1ccc(-c2nc(-c3ccncc3)[nH]c2-c2ccccc2)cc1`, the inhibition was 6.95%.
